“And” between values parts separate entries of the source, which are not always exact repeats. Equal values may be shown once. Results filed as inconclusive are left out. The source made the active and inactive calls. The call rests on the fitted dose curve; in most records, active means well fitted curve in the direction sought with a large enough effect; inconclusive means small, poorly fitted or top-dose-only effect, or another doubt; inactive means no such curve, though single readings can be large; an effect the other way counts as inactive or inconclusive.
Columns and labels:
CRL-7250 = normal cell line; test: Cytotoxic Profiling of Annotated Libraries Using Quantitative High-Throughput Screening (AID 1296008); settings: Five cell lines viability, CellTiter-Glo ATP luminescence, 48-72 h; max response: active compounds read low; further: nearly all actives have a fitted effect of over 60% in size; on max response: on the % scale 0 is the no-effect control and ±100 the full control effect
In short: (§1)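 Cytotoxicity was measured as CellTiter-Glo ATP luminescence, read after 10 min at room temperature. Compound treatment of the cells lasted 48 or 72 hr at 37 degrees Celsius in a qHTS format.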

HEK293 = test: as above; settings: Five cell lines viability, CellTiter-Glo ATP luminescence, 48-72 h; max response: active compounds read low
In short: as §1

HaCat [1] = test: as above; settings: Five cell lines viability, CellTiter-Glo ATP luminescence, 48-72 h; max response: active compounds read low
In short: as §1

KB-3-1 = test: as above; settings: Five cell lines viability, CellTiter-Glo ATP luminescence, 48-72 h; max response: active compounds read low
In short: as §1

NIH3T3 [2] = test: as above; settings: Five cell lines viability, CellTiter-Glo ATP luminescence, 48-72 h; max response: active compounds read low
In short: as §1

HACAT [3] = test: qHTS assay to identify novel small-molecules to repurpose for Merkel cell carcinoma treatment (AID 1296009); settings: MCC and control cell lines, CellTiter-Glo viability, 72 h; at 44.8 µM (top of the series) unless noted; further: nearly all actives have a fitted effect of over 60% in size
In short: (§2)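 After compound transfer in DMSO, plates were kept 72 hr at 37 degree celsius. Luminescent ATP signal from CellTiter-Glo served as viability measure, normalized against DMSO and no-cell controls.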

HEK293T = test: as above; settings: MCC and control cell lines, CellTiter-Glo viability, 72 h; at 44.8 µM (top of the series) unless noted
In short: as §2

MCC-13 = test: as above; settings: MCC and control cell lines, CellTiter-Glo viability, 72 h; series mostly up to 46 µM
In short: as §2

MKL-1 = test: as above; settings: MCC and control cell lines, CellTiter-Glo viability, 72 h; series mostly up to 46 µM
In short: as §2

MKL-2 = test: as above; settings: MCC and control cell lines, CellTiter-Glo viability, 72 h; series mostly up to 46 µM
In short: as §2

NIH3T3 [4] = test: as above; settings: MCC and control cell lines, CellTiter-Glo viability, 72 h; at 44.8 µM (top of the series) unless noted
In short: as §2

UISO = test: as above; settings: MCC and control cell lines, CellTiter-Glo viability, 72 h; series mostly up to 46 µM
In short: as §2

WaGa = test: as above; settings: MCC and control cell lines, CellTiter-Glo viability, 72 h; series mostly up to 46 µM
In short: as §2

C33A = test: Primary qHTS to identify gynecologic anti-cancer compounds using libraries of approved drugs and bioactive compounds (AID 1345084); settings: Gynecologic cancer cell panel viability, ATPlite luminescence, 48 h; series mostly up to 57.5 µM; further: on the % scale 0 is the no-effect control and ±100 the full control effect; nearly all actives have a fitted effect of over 55% in size
In short: (§3)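 ATP-based viability (ATPlite), 1,000 cells/well, 16 h pre-incubation, 48 h compound at 37 C, 5% CO2, 15 min RT before read.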

CAOV3 = test: as above; settings: Gynecologic cancer cell panel viability, ATPlite luminescence, 48 h; series mostly up to 57.5 µM
In short: as §3

CASKI = test: as above; settings: Gynecologic cancer cell panel viability, ATPlite luminescence, 48 h; series mostly up to 57.5 µM
In short: as §3

Es-2 = test: as above; settings: Gynecologic cancer cell panel viability, ATPlite luminescence, 48 h; series mostly up to 57.5 µM
In short: as §3

HeLa = test: as above; settings: Gynecologic cancer cell panel viability, ATPlite luminescence, 48 h; series mostly up to 57.5 µM
In short: as §3

W2 = test: qHTS profiling for inhibitors of Plasmodium falciparum proliferation (AID 504749);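 further: 0% = DMSO vehicle and full inhibition = artemisinin control; nearly all actives have a fitted effect of over 60% in size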; settings: P. falciparum in erythrocytes, SYBR Green DNA, 72 h; series mostly up to 28.7 µM
In short: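 Three-day growth assay of blood-stage parasites in erythrocytes (0.3% parasitemia, 2.5% hematocrit) at 37 C, 5% CO2, quantified by SYBR Green DNA staining after overnight detergent lysis.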

MCC-26 = test: qHTS assay to identify novel small-molecules to repurpose for Merkel cell carcinoma treatment (AID 1296009); settings: MCC and control cell lines, CellTiter-Glo viability, 72 h; series mostly up to 46 µM; further: nearly all actives have a fitted effect of over 60% in size
In short: as §2

CNS(=O)(=O)CCc1ccc2[nH]cc(C3CCN(C)CC3)c2c1
inactive: max response (CRL-7250) -7.4% and 0.211% | outcome (CRL-7250) | max response (HEK293) -3.79% and -10.1% | outcome (HEK293) | max response (HaCat [1]) 0.93% | outcome (HaCat [1]) | max response (KB-3-1) -19.4% and 0.237% | outcome (KB-3-1) | max response (NIH3T3 [2]) 0.12% | outcome (NIH3T3 [2]) | outcome (HACAT [3]) | outcome (HEK293T) | Potency (MCC-13) | Potency (MKL-1) | Potency (MKL-2) | outcome (NIH3T3 [4]) | Potency (UISO) | Potency (WaGa) | Potency (C33A) | Potency (CAOV3) | Potency (CASKI) | Potency (Es-2) | Potency (HeLa)

O=S(=O)(O)CCS
inactive: Potency (W2) | max response (CRL-7250) 3.2% | outcome (CRL-7250) | max response (HEK293) -11.9% | outcome (HEK293) | max response (HaCat [1]) -12.1% | outcome (HaCat [1]) | max response (KB-3-1) 0.578% | max response (NIH3T3 [2]) 1.04% and -6.12% | outcome (HACAT [3]) | outcome (HEK293T) | Potency (MCC-13) | Potency (MCC-26) | Potency (MKL-1) | Potency (MKL-2) | Potency (UISO) | Potency (WaGa) | Potency (C33A) | Potency (CAOV3) | Potency (CASKI) | Potency (Es-2) | Potency (HeLa)

Cc1cc(NS(=O)(=O)c2ccc(N)cc2)no1
inactive: max response (CRL-7250) -8.57% | outcome (CRL-7250) | max response (HEK293) 1.33% and -5.68% | outcome (HaCat [1]) | max response (KB-3-1) -10.1% | outcome (KB-3-1) | max response (NIH3T3 [2]) -3.95% | outcome (NIH3T3 [2]) | outcome (HACAT [3]) | Potency (MCC-13) | Potency (MCC-26) | Potency (MKL-1) | Potency (MKL-2) | outcome (NIH3T3 [4]) | Potency (UISO) | Potency (WaGa) | Potency (CAOV3) | Potency (CASKI) | Potency (Es-2) | Potency (HeLa)

COc1ccccc1OCC(O)COC(N)=O (stereo not given)
inactive: max response (CRL-7250) -1.17% | outcome (CRL-7250) | max response (HEK293) 2.15% | outcome (HEK293) | max response (HaCat [1]) -15.7% | outcome (HaCat [1]) | max response (KB-3-1) 5.86% and 1.39% | max response (NIH3T3 [2]) 4.42% and 1.69% | outcome (HACAT [3]) | outcome (HEK293T) | Potency (MCC-13) | Potency (MCC-26) | Potency (MKL-1) | Potency (MKL-2) | Potency (UISO) | Potency (WaGa) | Potency (C33A) | Potency (CAOV3) | Potency (CASKI) | Potency (Es-2)
